In PubChem BioAssay (EPA / NIEHS):
Inconclusive results are not listed. A structure can be active in one record and inactive in another. Active and inactive are the calls of the source. How the source made its calls: active means hit-call score of the fitted dose curve at least 0.9, where 1 is the maximum; inconclusive means response in the unintended direction; inactive means score below 0.9.

Target: human Neurotensin Receptor (NTS), NTSR1 (gene 4923) (UniProt P30989)
Experiment: NVS_GPCR_hNTS: NovaScreen (NVS) G Protein-Coupled Receptor Assay for human Neurotensin Receptor (NTS) (AID 2283279)
How it was run: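 Radioligand displacement on human NTSR1 protein from CHO cells, cell-free, 1 h, filter-based scintillation counting. Primary screen at 25 uM in duplicate; hits rerun in concentration-response up to 50 uM.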

Chain of human Neurotensin Receptor (NTS), NTSR1 (gene 4923) (P30989 whole entry, looked up): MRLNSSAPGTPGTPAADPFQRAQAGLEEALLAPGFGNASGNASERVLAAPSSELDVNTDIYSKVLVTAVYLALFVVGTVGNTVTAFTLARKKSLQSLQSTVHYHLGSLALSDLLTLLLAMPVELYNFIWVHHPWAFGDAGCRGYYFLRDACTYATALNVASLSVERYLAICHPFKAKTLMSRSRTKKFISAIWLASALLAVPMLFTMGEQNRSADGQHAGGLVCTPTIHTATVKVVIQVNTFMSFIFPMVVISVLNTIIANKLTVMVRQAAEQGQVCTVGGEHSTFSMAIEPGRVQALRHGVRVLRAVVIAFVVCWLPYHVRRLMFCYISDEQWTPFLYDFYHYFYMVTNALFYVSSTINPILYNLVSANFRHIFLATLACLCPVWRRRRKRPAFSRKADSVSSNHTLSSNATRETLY

| SMILES | outcome |
| --- | --- |
| COC(=O)C(C)Oc1ccc(Oc2ccc(Cl)cc2Cl)cc1 (configuration not stated) | inactive |
| CNC(=S)S | inactive |
| COc1nc(C)nc(NC(=O)NS(=O)(=O)c2ccccc2Cl)n1 | inactive |
| C#CCOS(=O)OC1CCCCC1Oc1ccc(C(C)(C)C)cc1 (configuration not stated) | inactive |

Target: human Opioid Receptor Delta 1 (Opiate D1), OPRD1 (gene 4985) (UniProt P41143)
Experiment: NVS_GPCR_hOpiate_D1: NovaScreen (NVS) G Protein-Coupled Receptor Assay for human Opioid Receptor Delta 1 (Opiate D1) (AID 2283280)
Description: NVS_GPCR_hOpiate_D1 is a biochemical, single-readout assay that uses extracted gene-proteins from CHO in a cell-free assay. Measurements were taken 1 hour after chemical dosing in a 96-well plate.NVS_GPCR_hOpiate_D1 is one of one assay component(s) measured or calculated from the NVS_GPCR_hOpiate_D1 assay. It is designed to make measurements of radioligand binding, a form of binding reporter, as detected with scintillation counting signals by Filter-based radiodetection technology.Data from the assay component NVS_GPCR_hOpiate_D1 was analyzed into 1 assay endpoint. This assay endpoint, NVS_GPCR_hOpiate_D1, was analyzed in the positive analysis fitting direction relative to DMSO as the negative control and baseline of activity. Using a type of binding reporter, loss-of-signal activity can be used to understand changes in the binding as they relate to the gene OPRD1. Furthermore, this assay endpoint can be referred to as a primary readout, because the performed assay has only produced 1 assay endpoint. To generalize the intended target to other relatable targets, this assay endpoint is annotated to the gpcr intended target family, where the subfamily is rhodopsin-like receptor.
Binding assays used specific radioligands (tritiated, iodinated) with non-radioactive competitive displacement ligands in agonist or antagonist protocols (as indicated) and various reference compounds and inhibitors to titrate specific binding to receptors and transporters. Most enzyme assays (CYPs, kinases, phosphatases, proteases, HDACs) used recombinant protein and specific substrates (fluorescence mostly, some colorimetric and radioactive) and inhibitors, followed by a biochemical separation of substrate and product. All assays for the biochemical HTS were initially run in duplicate at a single concentration (10 uM for CYP450 assays and 25 uM for all others). […] Each assay was run with positive and negative controls, and concurrent controls on every plate. The follow-up (secondary) screen tested active chemical-pairs in concentration series, as well as a few additional assays not tested in the primary screen, some selected negative inactives, and several cases re-run in the concentration series for confirmatory purposes.

Chain of human Opioid Receptor Delta 1 (Opiate D1), OPRD1 (gene 4985) (P41143 whole entry, looked up): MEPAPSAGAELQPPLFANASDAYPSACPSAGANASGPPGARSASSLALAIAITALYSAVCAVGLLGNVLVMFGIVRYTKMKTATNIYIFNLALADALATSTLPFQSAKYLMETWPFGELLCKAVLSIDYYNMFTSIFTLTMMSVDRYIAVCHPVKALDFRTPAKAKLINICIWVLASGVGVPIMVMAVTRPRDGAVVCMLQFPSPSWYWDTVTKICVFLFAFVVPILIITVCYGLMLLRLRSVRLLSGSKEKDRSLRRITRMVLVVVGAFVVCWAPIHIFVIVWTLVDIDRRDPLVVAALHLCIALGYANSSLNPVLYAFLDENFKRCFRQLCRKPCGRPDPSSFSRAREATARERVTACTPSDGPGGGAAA

| SMILES | outcome | AC50 |
| --- | --- | --- |
| CCOP(=S)(OCC)SCn1c(=O)oc2cc(Cl)ccc21 | inactive |  |
| CO/C=C(/C(=O)OC)c1ccccc1Oc1cc(Oc2ccccc2C#N)ncn1 | inactive | 7.95 µM (active) |
| CCCCNC(=O)OCC#CI | inactive | 13.3 µM (active) |
| COc1ccc(C(c2ccc(OC)cc2)C(Cl)(Cl)Cl)cc1 | inactive |  |
| CCCC1COC(Cn2cncn2)(c2ccc(Cl)cc2Cl)O1 (configuration not stated) |  | 2.09 µM (active) |
| OC(c1ccc(Cl)cc1)(c1cncnc1)c1ccccc1Cl (configuration not stated) |  | 12.5 µM (active) |
